23 compounds from PubChem BioAssay can be followed below.

What is called AC50 is the concentration giving half of the maximal activity seen.

Test [1] in a line: differential killing of epithelial or mesenchymal cells, primary screen, imaging, PC-3E GFP, TEM4-18 mCherry, co-culture (AID 1345086).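 On all read-outs here: cells exposed to compound for 72 h before imaging.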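 On red/green cell ratio (normalised): normalised mesenchymal count divided by normalised epithelial count so high means epithelial killing.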 Particulars: imaging cell counts, at 1 µM; for red/green cell ratio (normalised): actives lie on both sides, counts scaled to control wells, 1 = unselective.
Test [2] is described as follows: growth inhibition of DIPG glioma cells, dose response, cell-based, SU-DIPG-XVII, MIPE5.0, CellTiter-Glo, qHTS (AID 1347060; cut-off not given, nearly all actives have AC50 up to about 26 µM;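 on AC50: cells exposed to compound for 48 hours before viability readout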). Particulars: SU-DIPG-XVII viability, CellTiter-Glo ATP luminescence. (ATP-based viability assays read luminescence as a measure of living cells.)
A short description of test [3]: growth inhibition of DIPG glioma cells, dose response, cell-based, SU-DIPG-XIII, MIPE4.0, CellTiter-Glo, qHTS (AID 1347061; cut-off not given, nearly all actives have AC50 up to about 37 µM;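 further: cells exposed to compound for 48 hours before readout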). The settings on record: SU-DIPG-XIII viability, CellTiter-Glo ATP luminescence.
A short description of test [4]: growth inhibition of DIPG glioma cells, dose response, cell-based, JHH-DIPG-1, MIPE4.0, CellTiter-Glo, qHTS (AID 1347062; cut-off not given, nearly all actives have AC50 up to about 27 µM;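 on AC50: cells exposed to compound for two days before readout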). Particulars: JHH-DIPG-1 viability, CellTiter-Glo ATP luminescence.
Test [5] in a line: growth inhibition of DIPG glioma cells, dose response, cell-based, SU-DIPG-IV, MIPE4.0, CellTiter-Glo, qHTS (AID 1347063; cut-off not given, nearly all actives have AC50 up to about 30 µM;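 further: compound exposure lasted 48 hours before the viability readout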). Particulars: SU-DIPG-IV viability, CellTiter-Glo ATP luminescence.
A short description of test [6]: growth inhibition of DIPG glioma cells, dose response, cell-based, SU-DIPG-XIII, MIPE5.0, CellTiter-Glo, qHTS (AID 1347064; cut-off not given, nearly all actives have AC50 up to about 23 µM;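 on AC50: cells exposed to compound for 48 hours before the viability read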). Particulars: SU-DIPG-XIII viability, CellTiter-Glo ATP luminescence.
[7] abbreviates: measured here: epithelial PC-3E GFP cell survival.
[8] abbreviates: measured here: mesenchymal TEM4-18 mCherry cell survival.

Values joined by “and” are separate entries in the source; they are usually repeats but may differ in a detail not shown here. Equal entries are not always repeated. Inconclusive results are not listed. Active and inactive are the calls of the source.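 How the source made its calls, unless noted: active means compounds killing one labelled cell type while sparing the other, by normalised counts and ratio limits, not self-fluorescent; inactive means the rest.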 Peptide text beside a SMILES is read from it.

`NCC1CCC(C(=O)O)CC1` (stereo not given): in test [1], the red/green cell ratio (normalised) was 1.26 (inactive). The normalised cell number in test [1] (setting [7]) is 1; in test [1] (setting [8]), 1.27. The result in test [2], in test [3], in test [4] and in test [5] was inactive.

In the case of `Cc1cc(C2CCCCC2)n(O)c(=O)c1`, the red/green cell ratio (normalised) in test [1] was 1.34 (inactive). The values for the normalised cell number in test [1] (setting [7]) and in test [1] (setting [8]) were 0.78 and 1.04, respectively. For the same compound, the half-maximal activity concentration (AC50) in test [2] was 2350 nM (active); in test [3], 16600 nM (active); in test [5] it was 3320 nM (active); in test [6], 4170 nM (active).

Turning to `CO[C@@H]1[C@@H](OC(N)=O)[C@@H](O)[C@H](Oc2ccc3c(O)c(NC(=O)c4ccc(O)c(CC=C(C)C)c4)c(=O)oc3c2C)OC1(C)C`, in test [1], the red/green cell ratio (normalised) is 1.14 (inactive). The normalised cell number in test [1] (setting [7]) is 1.07; in test [1] (setting [8]), 1.21. The result in test [2], in test [3], in test [4], in test [5] and in test [6] was inactive.

For the compound `CN(C)c1ccc(C(=C2C=CC(=[N+](C)C)C=C2)c2ccc(N(C)C)cc2)cc1`, in test [1], the red/green cell ratio (normalised) is 3.62 (active). Moreover, the values for the normalised cell number in test [1] (setting [7]) and in test [1] (setting [8]) were 0.14 and 0.5, respectively. In addition, the AC50 in test [2] was 1480 nM (active); in test [3], 2960 nM (active); in test [4] it was 235 nM (active); in test [5], 148 nM (active); in test [6] it was 1480 nM (active).

For the compound `COC(=O)[C@H](Cc1ccccc1)NC(=O)[C@@H](N)CC(=O)O` (H-Asp-Phe-OMe), in test [1], the red/green cell ratio (normalised) is 1.23 (inactive). Besides, the normalised cell number was found to be 1.01 in test [1] (setting [7]) and 1.24 in test [1] (setting [8]). The compound was called inactive in test [2], in test [3], in test [4] and in test [5].

With `O=C(Nc1ccc([N+](=O)[O-])cc1Cl)c1cc(Cl)ccc1O`, in test [1], the red/green cell ratio (normalised) was 0.66 (inactive). Besides, the normalised cell number in test [1] (setting [7]) came to 0.36; in test [1] (setting [8]), 0.24. For the same compound, the AC50 in test [2] is 1050 nM (active); in test [3] it was 935 nM (active); in test [4] it was 1660 nM (active); in test [5], 1660 nM (active); in test [6], 1180 nM (active).

Take `CNC[C@H](O)[C@@H](O)[C@H](O)[C@H](O)CO`: the red/green cell ratio (normalised) in test [1] is 0.7 (inactive). In addition, the values for the normalised cell number in test [1] (setting [7]) and in test [1] (setting [8]) were 1.19 and 0.84, respectively. Moreover, the compound was classed as inactive in test [2], in test [3], in test [5] and in test [6].

Take `NC(CO)C(=O)NNCc1ccc(O)c(O)c1O` (stereo not given): the red/green cell ratio (normalised) in test [1] is 1.1 (inactive). The results for the normalised cell number in test [1] (setting [7]) and in test [1] (setting [8]) were 1.12 and 1.23, respectively. For the same compound, the call in test [2], in test [3], in test [4], in test [5] and in test [6] was inactive.

With `O=C(O)CSCC(=O)NC1CCSC1=O` (stereo not given), the red/green cell ratio (normalised) in test [1] is 1.25 (inactive). Also, the normalised cell number in test [1] (setting [7]) stood at 0.94; in test [1] (setting [8]) it was 1.17. In addition, the call in test [2], in test [3], in test [4] and in test [5] was inactive.

As to `C[C@@H]1CN(c2c(F)c(N)c3c(=O)c(C(=O)O)cn(C4CC4)c3c2F)C[C@H](C)N1`, the red/green cell ratio (normalised) in test [1] was 0.99 (inactive). Further, the normalised cell number in test [1] (setting [7]) worked out at 1.12; in test [1] (setting [8]), 1.11. The result in test [2], in test [3], in test [4], in test [5] and in test [6] was inactive.

Consider `COc1ncnc(NS(=O)(=O)c2ccc(N)cc2)c1OC`, for which the red/green cell ratio (normalised) in test [1] is 1.18 (inactive). Further, the normalised cell number amounted to 0.5 in test [1] (setting [7]) and 0.6 in test [1] (setting [8]). The result in test [2], in test [3], in test [4], in test [5] and in test [6] was inactive.

`O=NN(CCCl)C(=O)NCCCl`: in test [1], the red/green cell ratio (normalised) is 1.04 (inactive). The normalised cell number in test [1] (setting [7]) turned out to be 1.15; in test [1] (setting [8]), 1.2. In addition, the call in test [2], in test [3], in test [4], in test [5] and in test [6] was inactive.

`N[C@@H](Cc1ccc(O)c(O)c1)C(=O)O`: the red/green cell ratio (normalised) in test [1] was 0.88 (inactive). Also, the results for the normalised cell number in test [1] (setting [7]) and in test [1] (setting [8]) were 1.01 and 0.89, respectively. The outcome in test [2], in test [3], in test [4] and in test [5] was inactive.

On to `O=c1oc2c(O)c(O)cc3c(=O)oc4c(O)c(O)cc1c4c23`, for which the red/green cell ratio (normalised) in test [1] is 0.99 (inactive). The normalised cell number came out at 0.85 in test [1] (setting [7]) and 0.84 in test [1] (setting [8]). Besides, the outcome in test [2], in test [3], in test [4] and in test [6] was inactive.

As to `COc1ccc(CCN(C)CCCC(C#N)(c2ccc(OC)c(OC)c2)C(C)C)cc1OC` (stereo not given), the red/green cell ratio (normalised) in test [1] is 1.29 (inactive). The normalised cell number in test [1] (setting [7]) turned out to be 1.17; in test [1] (setting [8]), 1.52. Moreover, the compound was called inactive in test [2], in test [3], in test [4], in test [5] and in test [6].

Consider `NCCS(=O)(=O)O`, for which the red/green cell ratio (normalised) in test [1] is 0.92 (inactive) and 0.87 (inactive). Moreover, the normalised cell number in test [1] (setting [7]) was 1.27 and 1.13; in test [1] (setting [8]) it was 1.17 and 0.99. Besides, the compound was classed as inactive in test [2], in test [3], in test [4] and in test [5].

Regarding `Cc1nc(-c2ccc(OCC(C)C)c(C#N)c2)sc1C(=O)O`, the red/green cell ratio (normalised) in test [1] was 1 (inactive). The normalised cell number in test [1] (setting [7]) and in test [1] (setting [8]) was 1.08 throughout. In addition, the result in test [2], in test [3], in test [4], in test [5] and in test [6] was inactive.

Take `CC1=C(C)C(=O)C(C(CCCCCC(=O)O)c2ccccc2)=C(C)C1=O` (stereo not given): the red/green cell ratio (normalised) in test [1] is 1.03 (inactive). In addition, the normalised cell number in test [1] (setting [7]) amounted to 1.04; in test [1] (setting [8]), 1.08. The call in test [2], in test [3], in test [4] and in test [5] was inactive.

Regarding `Cc1cnc(C(=O)O)c[n+]1[O-]`, the red/green cell ratio (normalised) in test [1] was 0.76 (inactive). For the same compound, the normalised cell number in test [1] (setting [7]) is 1.32; in test [1] (setting [8]), 1. Further, the compound was classed as inactive in test [2], in test [3], in test [4], in test [5] and in test [6].

For `CN(C)CCc1c[nH]c2ccc(CS(=O)(=O)N3CCCC3)cc12`, in test [1], the red/green cell ratio (normalised) was 1.06 (inactive). Also, the values for the normalised cell number in test [1] (setting [7]) and in test [1] (setting [8]) were 0.96 and 1.02, respectively. Further, the outcome in test [2], in test [3] and in test [4] was inactive.

With `CCOC(=O)C(C)(C)Oc1ccc(Cl)cc1`, the red/green cell ratio (normalised) in test [1] is 0.94 (inactive). For the same compound, the normalised cell number in test [1] (setting [7]) was 1.28; in test [1] (setting [8]), 1.2. For the same compound, the compound was classed as inactive in test [2], in test [3], in test [4] and in test [6].

For the compound `CCCCN(CCCC)CCC(O)c1cc2c(Cl)cc(Cl)cc2c2cc(C(F)(F)F)ccc12` (stereo not given), in test [1], the red/green cell ratio (normalised) is 1.18 (inactive). Besides, the normalised cell number stood at 1.03 in test [1] (setting [7]) and 1.22 in test [1] (setting [8]). For the same compound, the concentration at half-maximal activity (AC50) is 26300 nM (active) in test [2], 20900 nM (active) in test [5] and 16600 nM (active) in test [6]. Moreover, the compound was classed as inactive in test [3].

Consider `NC(=O)c1ncn([C@@H]2O[C@H](CO)[C@@H](O)[C@H]2O)n1`, for which, in test [1], the red/green cell ratio (normalised) was 0.68 (inactive). Further, the results for the normalised cell number in test [1] (setting [7]) and in test [1] (setting [8]) were 1.31 and 0.89, respectively. Moreover, the outcome in test [2], in test [3], in test [4] and in test [6] was inactive.
